Measurements as given in the supplement of paper PMC8728848.
Only a selection was taken, and the strongest signals are over-represented in it overall.

Tests used:
Assay in all cases: glycan array binding signal (z-score within array); higher = stronger binding
Details in all cases: glycan notation: IUPAC condensed, linker removed
[1] = biological target: Fuc(a1-2)Gal(b1-4)GlcNAc(b1-3)Gal(b1-4)GlcNAc(b1-2)Man(a1-3)[Fuc(a1-2)Gal(b1-4)GlcNAc(b1-3)Gal(b1-4)GlcNAc(b1-2)Man(a1-6)]Man(b1-4)GlcNAc(b1-4)GlcNAc
Summary of the method: (§1)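 Arrays were curated from the Consortium for Functional Glycomics database, 3228 in total, and kept only where the protein sequence was available. Binding is expressed as a within-array Z-score. This score was averaged across arrays of the same protein sequence at different concentrations or buffers and across linkers, and negative values can be read as non-binding.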

[2] = biological target: Fuc(a1-2)Gal6S(b1-3)GlcNAc6S
Summary of the method: as §1

[3] = biological target: Fuc(a1-2)[Gal(a1-3)]Gal(b1-4)[Fuc(a1-3)]GlcNAc(b1-3)GalNAc
Summary of the method: as §1

[4] = biological target: Fuc(a1-2)[Gal(a1-4)]Gal(b1-4)GlcNAc
Summary of the method: as §1

[5] = biological target: Fuc(a1-2)[GalNAc(a1-3)]Gal(b1-4)GlcNAc(b1-3)Gal(b1-4)GlcNAc(b1-3)Gal(b1-4)GlcNAc
Summary of the method: as §1

[6] = biological target: Gal(a1-3)Gal(b1-3)GlcNAc(b1-6)GalNAc
Summary of the method: as §1

[7] = biological target: Gal(a1-3)Gal(b1-4)GlcNAc
Summary of the method: as §1

[8] = biological target: Gal(a1-3)Gal(b1-4)GlcNAc(b1-2)Man
Summary of the method: as §1

[9] = biological target: Gal(a1-4)GlcNAc
Summary of the method: as §1

[10] = biological target: Gal(a1-6)Glc
Summary of the method: as §1

[11] = biological target: Gal(b1-3)Gal
Summary of the method: as §1

[12] = biological target: Gal(b1-3)GalNAc(a1-3)[Fuc(a1-2)]Gal(b1-4)GlcNAc
Summary of the method: as §1

[13] = biological target: Gal(b1-3)GalNAc(b1-4)Gal(b1-4)Glc
Summary of the method: as §1

[14] = biological target: Gal(b1-3)GlcNAc(a1-6)Gal(b1-4)GlcNAc
Summary of the method: as §1

[15] = biological target: Gal(b1-3)GlcNAc(b1-3)Gal(b1-4)GlcNAc
Summary of the method: as §1

[16] = biological target: Gal(b1-3)GlcNAc(b1-3)Gal(b1-4)GlcNAc(b1-6)[Gal(b1-3)GlcNAc(b1-3)]Gal(b1-4)Glc
Summary of the method: as §1

[17] = biological target: Gal(b1-4)GlcNAc(b1-2)[Gal(b1-4)GlcNAc(b1-6)]Man(a1-6)[GlcNAc(b1-4)][Gal(b1-4)GlcNAc(b1-2)Man(a1-3)]Man(b1-4)GlcNAc(b1-4)GlcNAc
Summary of the method: as §1

[18] = biological target: Gal(b1-4)GlcNAc(b1-3)Gal(b1-4)GlcNAc(b1-2)Man(a1-3)[Gal(b1-4)GlcNAc(b1-3)Gal(b1-4)GlcNAc(b1-2)Man(a1-6)]Man(b1-4)GlcNAc(b1-4)GlcNAc
Summary of the method: as §1

[19] = biological target: Gal(b1-4)GlcNAc(b1-3)Gal(b1-4)GlcNAc(b1-3)Gal(b1-4)GlcNAc(b1-3)Gal(b1-4)GlcNAc(b1-3)Gal(b1-4)GlcNAc(b1-2)Man(a1-3)[Gal(b1-4)GlcNAc(b1-3)Gal(b1-4)GlcNAc(b1-3)Gal(b1-4)GlcNAc(b1-3)Gal(b1-4)GlcNAc(b1-3)Gal(b1-4)GlcNAc(b1-2)Man(a1-6)]Man(b1-4)GlcNAc(b1-4)[Fuc(a1-6)]GlcNAc
Summary of the method: as §1

[20] = biological target: Gal(b1-4)GlcNAc(b1-3)GalNAc
Summary of the method: as §1

[21] = biological target: Gal(b1-4)GlcNAc(b1-3)[GlcNAc(b1-6)]Gal(b1-4)GlcNAc
Summary of the method: as §1

[22] = biological target: Gal4S(b1-4)GlcNAc
Summary of the method: as §1

[23] = biological target: Gal6S(b1-3)GlcNAc6S
Summary of the method: as §1

[24] = biological target: Gal6S(b1-4)Glc6S
Summary of the method: as §1

[25] = biological target: Gal6S(b1-4)GlcNAc6S
Summary of the method: as §1

[26] = biological target: GalNAc(b1-3)Gal(a1-4)Gal(b1-4)GlcNAc(b1-3)Gal(b1-4)Glc
Summary of the method: as §1

[27] = biological target: GalNAc(b1-3)GalNAc
Summary of the method: as §1

[28] = biological target: GalNAc(b1-4)GlcNAc(b1-2)Man
Summary of the method: as §1

[29] = biological target: GlcA(b1-6)Gal
Summary of the method: as §1

[30] = biological target: GlcNAc(a1-4)Gal(b1-4)GlcNAc(b1-3)Gal(b1-4)GlcNAc
Summary of the method: as §1

[31] = biological target: GlcNAc(b1-2)Man(a1-3)[GlcNAc(b1-4)][GlcNAc(b1-2)Man(a1-6)]Man(b1-4)GlcNAc(b1-4)[Fuc(a1-6)]GlcNAc
Summary of the method: as §1

[32] = biological target: GlcNAc(b1-2)[GlcNAc(b1-4)]Man(a1-3)[GlcNAc(b1-2)Man(a1-6)]Man(b1-4)GlcNAc(b1-4)GlcNAc
Summary of the method: as §1

[33] = biological target: GlcNAc(b1-3)Gal(b1-4)GlcNAc
Summary of the method: as §1

[34] = biological target: GlcNAc(b1-3)Gal(b1-4)GlcNAc(b1-2)Man(a1-3)[GlcNAc(b1-3)Gal(b1-4)GlcNAc(b1-2)Man(a1-6)]Man(b1-4)GlcNAc(b1-4)GlcNAc
Summary of the method: as §1

[35] = biological target: GlcNAc(b1-3)Gal(b1-4)GlcNAc(b1-3)Gal(b1-4)GlcNAc(b1-3)Gal(b1-4)GlcNAc(b1-2)[GlcNAc(b1-3)Gal(b1-4)GlcNAc(b1-3)Gal(b1-4)GlcNAc(b1-3)Gal(b1-4)GlcNAc(b1-6)]Man(a1-6)[GlcNAc(b1-3)Gal(b1-4)GlcNAc(b1-3)Gal(b1-4)GlcNAc(b1-3)Gal(b1-4)GlcNAc(b1-2)Man(a1-3)]Man(b1-4)GlcNAc(b1-4)[Fuc(a1-6)]GlcNAc
Summary of the method: as §1

[36] = biological target: GlcNAc(b1-3)[GlcNAc(b1-4)][GlcNAc(b1-6)]GlcNAc
Summary of the method: as §1

[37] = biological target: Man(a1-6)Man
Summary of the method: as §1

[38] = biological target: Neu5Ac(a2-3)Gal(b1-3)[Fuc(a1-4)]GlcNAc(b1-3)Gal(b1-4)[Fuc(a1-3)]GlcNAc
Summary of the method: as §1

[39] = biological target: Neu5Ac(a2-3)Gal(b1-4)GlcNAc(b1-2)Man(a1-3)[Neu5Ac(a2-3)Gal(b1-4)GlcNAc(b1-2)Man(a1-6)]Man(b1-4)GlcNAc(b1-4)GlcNAc
Summary of the method: as §1

[40] = biological target: Neu5Ac(a2-3)Gal(b1-4)GlcNAc(b1-3)Gal(b1-4)GlcNAc(b1-6)[Gal(b1-3)]GalNAc
Summary of the method: as §1

[41] = biological target: Neu5Ac(a2-3)Gal(b1-4)[Fuc(a1-3)]GlcNAc(b1-3)Gal
Summary of the method: as §1

[42] = biological target: Neu5Ac(a2-3)Gal(b1-4)[Fuc(a1-3)]GlcNAc(b1-3)Gal(b1-4)[Fuc(a1-3)]GlcNAc(b1-3)Gal(b1-4)[Fuc(a1-3)]GlcNAc
Summary of the method: as §1

[43] = biological target: Neu5Ac(a2-6)Gal(b1-4)GlcNAc(b1-2)Man(a1-6)Man(b1-4)GlcNAc(b1-4)GlcNAc
Summary of the method: as §1

[44] = biological target: Neu5Ac(a2-6)Gal(b1-4)GlcNAc(b1-3)[Neu5Ac(a2-6)Gal(b1-4)GlcNAc(b1-6)]GalNAc
Summary of the method: as §1

[45] = biological target: Neu5Ac(a2-8)Neu5Ac(a2-3)Gal(b1-3)GalNAc(b1-4)[Neu5Ac(a2-8)Neu5Ac(a2-3)]Gal(b1-4)Glc
Summary of the method: as §1

B1: Epa22 (Candida glabrata) (protein)
chain: MGSSHHHHHHSSGLVPRGSHMKRALSSQNPFGYPIGCSPQSTNVIPGLTMELYSYPIVSGTPPNCYDASYVDPEYPRTGYLKRKMIGKSTGVTGSLNYKFSVEKACMVKYGNLPAGYNYNEPLTVSNFTMLLYGYFKPQTSGIHTFFVNADDLLYINFGAGNAFDCCKREDSKFKLGEYVAYDIWHVDSSKNKVSLNLEKDVYYPIRMFFNNIGKDSSLDLSFSVNGAVEHITDFSGYLYSVPDQPDACPAPIGYDTTCK
Question: With B1 as the binder, how does the “glycan array binding signal (z-score)” value [1] read?
Answer: The value was -0.382.

Question: What about the “glycan array binding signal (z-score)” value [2] of the same binder?
Answer: Its value is 5.1.

Question: And the “glycan array binding signal (z-score)” value [3]?
Answer: The value was -0.345.

Question: And the “glycan array binding signal (z-score)” value [4]?
Answer: Its value is 4.5.

Question: And the “glycan array binding signal (z-score)” value [5]?
Answer: The value was -0.366.

Question: What about the “glycan array binding signal (z-score)” value [6] of the same binder?
Answer: The value was 3.74.

Question: And the “glycan array binding signal (z-score)” value [7]?
Answer: The value was 5.2.

Question: And the “glycan array binding signal (z-score)” value [8]?
Answer: Its value is 4.75.

Question: And the “glycan array binding signal (z-score)” value [9]?
Answer: Its value is 5.91.

Question: What about the “glycan array binding signal (z-score)” value [10] of the same binder?
Answer: The value was 6.63.

Question: And the “glycan array binding signal (z-score)” value [11]?
Answer: Its value is 1.3.

Question: And the “glycan array binding signal (z-score)” value [12]?
Answer: The value was -0.36.

Question: And the “glycan array binding signal (z-score)” value [13]?
Answer: Its value is 0.34.

Question: And the “glycan array binding signal (z-score)” value [14]?
Answer: The value was 0.491.

Question: What about the “glycan array binding signal (z-score)” value [15] of the same binder?
Answer: The value was -0.148.

Question: What about the “glycan array binding signal (z-score)” value [16] of the same binder?
Answer: Its value is -0.145.

Question: What about the “glycan array binding signal (z-score)” value [17] of the same binder?
Answer: Its value is -0.288.

Question: And the “glycan array binding signal (z-score)” value [18]?
Answer: Its value is 0.073.

Question: And the “glycan array binding signal (z-score)” value [19]?
Answer: The value was -0.231.

Question: What about the “glycan array binding signal (z-score)” value [20] of the same binder?
Answer: Its value is -0.023.

Question: And the “glycan array binding signal (z-score)” value [21]?
Answer: The value was -0.387.

Question: What about the “glycan array binding signal (z-score)” value [22] of the same binder?
Answer: The value was -0.182.

Question: And the “glycan array binding signal (z-score)” value [23]?
Answer: The value was 5.95.

Question: What about the “glycan array binding signal (z-score)” value [24] of the same binder?
Answer: The value was 4.93.

Question: What about the “glycan array binding signal (z-score)” value [25] of the same binder?
Answer: The value was 4.56.

Question: What about the “glycan array binding signal (z-score)” value [26] of the same binder?
Answer: The value was -0.336.

Question: And the “glycan array binding signal (z-score)” value [27]?
Answer: The value was -0.424.

Question: What about the “glycan array binding signal (z-score)” value [28] of the same binder?
Answer: Its value is -0.393.

Question: What about the “glycan array binding signal (z-score)” value [29] of the same binder?
Answer: Its value is 5.98.

Question: And the “glycan array binding signal (z-score)” value [30]?
Answer: The value was -0.413.

Question: And the “glycan array binding signal (z-score)” value [31]?
Answer: The value was -0.35.

Question: What about the “glycan array binding signal (z-score)” value [32] of the same binder?
Answer: Its value is -0.368.

Question: What about the “glycan array binding signal (z-score)” value [33] of the same binder?
Answer: Its value is -0.312.

Question: What about the “glycan array binding signal (z-score)” value [34] of the same binder?
Answer: Its value is -0.39.

Question: And the “glycan array binding signal (z-score)” value [35]?
Answer: The value was -0.37.

Question: What about the “glycan array binding signal (z-score)” value [36] of the same binder?
Answer: The value was -0.383.

Question: And the “glycan array binding signal (z-score)” value [37]?
Answer: Its value is -0.371.

Question: And the “glycan array binding signal (z-score)” value [38]?
Answer: The value was -0.409.

Question: What about the “glycan array binding signal (z-score)” value [39] of the same binder?
Answer: Its value is -0.356.

Question: And the “glycan array binding signal (z-score)” value [40]?
Answer: Its value is -0.248.

Question: And the “glycan array binding signal (z-score)” value [41]?
Answer: The value was -0.385.

Question: And the “glycan array binding signal (z-score)” value [42]?
Answer: The value was -0.375.

Question: And the “glycan array binding signal (z-score)” value [43]?
Answer: Its value is -0.426.

Question: And the “glycan array binding signal (z-score)” value [44]?
Answer: Its value is -0.246.

Question: And the “glycan array binding signal (z-score)” value [45]?
Answer: The value was -0.003.
